KDM5B inh: inhibitors of human KDM5B histone demethylase; Q9UGL1; KDM5B demethylase, FDH-coupled NADH fluorescence (FDH is formaldehyde dehydrogenase); Potency, µM (series often up to 57.7 µM), most hits filed as inhibitors; 220,000 compounds, 2.6% hits; active = well fitted inhibition curve with a large enough effect; inconclusive = small, poorly fitted or top-dose-only effect; inactive = no such curve, though single readings can be large or run the other way; note: nearly all actives have a fitted effect of over 70% in size
Target sequence (Q9UGL1 whole entry, looked up): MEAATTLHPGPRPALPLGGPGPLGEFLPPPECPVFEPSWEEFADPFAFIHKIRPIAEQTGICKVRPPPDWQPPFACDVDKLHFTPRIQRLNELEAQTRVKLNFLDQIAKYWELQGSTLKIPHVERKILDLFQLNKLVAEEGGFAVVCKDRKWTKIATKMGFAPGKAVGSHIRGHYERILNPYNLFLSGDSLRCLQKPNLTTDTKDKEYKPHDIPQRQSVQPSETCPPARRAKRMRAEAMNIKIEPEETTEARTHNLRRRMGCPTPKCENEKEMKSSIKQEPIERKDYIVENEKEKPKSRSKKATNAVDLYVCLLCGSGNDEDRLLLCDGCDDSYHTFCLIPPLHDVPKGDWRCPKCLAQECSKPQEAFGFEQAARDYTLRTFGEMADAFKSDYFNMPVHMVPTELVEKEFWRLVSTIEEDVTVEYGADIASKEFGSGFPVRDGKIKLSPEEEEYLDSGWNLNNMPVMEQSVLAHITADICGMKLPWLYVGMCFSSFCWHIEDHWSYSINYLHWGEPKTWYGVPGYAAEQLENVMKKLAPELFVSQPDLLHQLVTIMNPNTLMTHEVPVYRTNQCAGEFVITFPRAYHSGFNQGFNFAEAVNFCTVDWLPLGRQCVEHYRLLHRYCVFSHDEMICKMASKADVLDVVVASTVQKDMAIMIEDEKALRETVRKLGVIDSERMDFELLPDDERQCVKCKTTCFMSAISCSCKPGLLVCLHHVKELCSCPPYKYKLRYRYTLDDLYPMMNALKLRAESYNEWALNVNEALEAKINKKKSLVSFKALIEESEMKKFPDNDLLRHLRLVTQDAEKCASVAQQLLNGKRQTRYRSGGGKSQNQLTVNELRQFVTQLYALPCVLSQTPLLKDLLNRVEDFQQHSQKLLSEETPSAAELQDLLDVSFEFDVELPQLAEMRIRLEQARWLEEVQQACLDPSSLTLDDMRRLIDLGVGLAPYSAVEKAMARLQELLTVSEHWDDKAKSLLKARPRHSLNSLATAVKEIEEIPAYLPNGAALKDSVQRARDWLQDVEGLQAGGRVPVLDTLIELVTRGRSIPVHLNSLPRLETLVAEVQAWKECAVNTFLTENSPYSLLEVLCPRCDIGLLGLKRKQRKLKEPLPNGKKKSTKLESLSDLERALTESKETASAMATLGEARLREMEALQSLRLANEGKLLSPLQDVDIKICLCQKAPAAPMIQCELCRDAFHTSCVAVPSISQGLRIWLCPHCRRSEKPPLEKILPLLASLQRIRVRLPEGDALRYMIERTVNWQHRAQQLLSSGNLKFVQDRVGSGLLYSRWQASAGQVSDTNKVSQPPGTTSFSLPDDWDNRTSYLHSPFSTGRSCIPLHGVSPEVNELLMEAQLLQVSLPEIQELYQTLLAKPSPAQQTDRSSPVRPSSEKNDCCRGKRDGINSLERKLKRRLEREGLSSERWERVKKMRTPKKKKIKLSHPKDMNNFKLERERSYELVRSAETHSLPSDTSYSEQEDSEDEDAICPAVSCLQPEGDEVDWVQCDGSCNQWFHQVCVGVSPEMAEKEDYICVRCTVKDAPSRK
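Here, H3K4me3 peptide (12.5 µM in substrate mix) is demethylated by KDM5BΔAP, 200 nM final, after 10 min compound exposure. Formaldehyde product is coupled through FDH (0.25 U/mL in mix) to NADH fluorescence; 30-min ΔRFU feeds dose-response curves.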
IP6K1 inhibitor: IP6K1 kinase inhibition. Q92551. IP6K1 kinase, ADP-Glo luminescence, 2 h; stronger effect = lower value. activity change, % (series mostly up to about 58 µM). 140,000 compounds, 0.81% hits; in the data active = activity change below about -25%
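ADP-Glo luminescence measures ADP made by human IP6K1 during a 2 h RT reaction with ATP/IP6 (mix at 1.3 mM/130 uM); top library doses 57.5 and 19.1 uM final.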
Each line names hits and unclear results; the compound was inactive in the other large screens. Rows were chosen to be rich in hits. Some 2.7% of all compounds tested hit in one or more screens of this group.

O=C(Nc1ccc(Oc2ccccc2)cc1)O[C@@H]1CO[C@H]2[C@@H]1OC[C@@H]2n1nnnc1-c1ccc(-c2ccccc2)cc1	KDM5B inh inconclusive
O=[S+]([O-])(c1ccccc1)N1CCC2(CC1)CC(c1cccc(C(F)(F)F)c1)=NO2	none (no result: KDM5B inh)
O=c1c2c(n(Cc3cccnc3)n1-c1ccccc1)CN(Cc1ccccc1Cl)CC2	KDM5B inh inconclusive
COc1ccc2c(c1)C(O)(CC(=O)c1ccc(F)cc1)C(=O)N2 (stereo unspecified)	none (no result: IP6K1 inhibitor)
Cc1cccc(CN2CCNc3cnc(Oc4ccccc4)cc3C2)c1	KDM5B inh inconclusive
COc1ccc2[nH]c3c(c2c1)CCNC31CCN(C(=O)CNC(C)=O)CC1	KDM5B inh inconclusive
O=C(O)/C(=C/C=C\c1ccccc1)NC(=O)c1ccc(Br)o1	none (no result: IP6K1 inhibitor)
O=c1cc(N2CCOCC2)oc2c(NCC3CCOCC3)nccc12	KDM5B inh 32µM
O=C(CSc1nc(-c2ccccc2)c(-c2ccccc2)o1)N1CCC1	none (no result: IP6K1 inhibitor)
COc1ccccc1N1CCCc2ncc(C(=O)Nc3cccnc3)cc21	none
c1coc(-c2nc3nccc(-c4cc5ccccc5o4)n3n2)c1	KDM5B inh inconclusive
CCOC(=O)[C@@H]1CN(C(=O)NC2CCCC2)[C@H]2c3cccc(F)c3O[C@@H]12	none (no result: KDM5B inh)
Cc1ccc(-c2cnc(CCC(=O)NC(C)c3ccco3)o2)cc1 (stereo unspecified)	none (no result: IP6K1 inhibitor)
O=C(NCc1cccc(C(F)(F)F)c1)c1ccc2nnc(-c3ccc(Cl)cc3)n2c1	none (no result: KDM5B inh)
O=c1c2nc(-c3ccncc3)ccc2ncn1-c1ccccc1	none
Cc1noc(C)c1-c1cnc(Nc2ccc(F)c(Cl)c2)c2c1CCO2	KDM5B inh 18µM
Cc1cn2nc(C(=O)NC3CCCCCC3)cc2c(N2CCSCC2)n1	KDM5B inh inconclusive
Cc1cc(N2CCCN(c3nccc(-c4c(C)nn(C)c4C)n3)CC2)ccn1	KDM5B inh 28µM
COc1ccc(-c2coc3cc(OCC(=O)NCc4cccc(Cl)c4)ccc3c2=O)cc1OC	none (no result: IP6K1 inhibitor)
COC(=O)CNC(=O)c1nc(-c2ccccc2)c2ccccn12	none
CCCCC/C=N\Nc1nc(C)nc(N)n1	none (no result: IP6K1 inhibitor)
CC(=O)Nc1ccc(CN2CC[C@H](c3nnc(C(C)(C)C)o3)C2)cc1	none
COCCn1c2c(c(=O)n1-c1ccccc1)CCN(Cc1ccncc1Cl)C2	KDM5B inh 35µM
O=C(c1ccc2[nH]ccc2c1)N1CCC2(CC1)N=C(c1ccc(Br)cc1)NO2	none
CN(C)c1nc(CNC(=O)c2cc(S(N)(=O)=O)ccc2F)cs1	none
COC(=O)[C@@H]1Cc2c([nH]c3ccccc23)[C@H]2C[C@@H](NC3CC3)C[C@@H](c3ccc(F)cc3)N21	none
Cn1ncc2c(C(=O)NC3CC3)cc(-c3cccnc3)nc21	KDM5B inh 89µM
CCC(C)C(=O)N1CCC2(CC1)NCCc1c2[nH]c2ccc(OC)cc12 (stereo unspecified)	KDM5B inh 31.6µM
Cc1ccc(NC(=O)c2cc(NC(=O)C3CC3)cc3nc(C)ccc23)cc1	KDM5B inh inconclusive
COc1cc(/C=C2/NC(=O)NC2=O)ccc1OCC(=O)O	none (no result: IP6K1 inhibitor)
COCCNC(=O)c1ccc2c(c1)N(C)C(CC(=O)N1CCC(O)CC1)CO2 (stereo unspecified)	KDM5B inh 28.2µM
O=C(NC1CC1)c1ccc2nnc(-c3cncc(Cl)c3)n2c1	none (no result: KDM5B inh)
O=C1N(Cc2ccccc2F)CCOC12CCN(Cc1ccccc1)CC2	KDM5B inh inconclusive
CCCNC(=O)CCC(=O)NC(C)c1cccc(Cl)c1 (stereo unspecified)	none (no result: IP6K1 inhibitor)
CC(=O)N1CCN(C(=O)C2CCCN(c3nc4ncccc4o3)C2)CC1 (stereo unspecified)	KDM5B inh inconclusive
C[C@@H](Nc1ccc(-c2nc(CCCc3ccccc3)no2)cn1)C(N)=O	KDM5B inh inconclusive
Cc1ccccc1NC(=O)CSc1nc(C)c(C)o1	none (no result: IP6K1 inhibitor)
C=CCOC(=O)/C(C#N)=C\c1cc2ccccc2nc1N1CCOCC1	none (no result: IP6K1 inhibitor)
COc1ccc(COCC(O)Cn2nc(-c3ccc(C)cc3)c3ccccc3c2=O)cc1 (stereo unspecified)	none (no result: IP6K1 inhibitor)
CCOc1ccc(C2Cn3nnc(-c4nc(-c5ccccc5OCC)no4)c3CO2)cc1 (stereo unspecified)	KDM5B inh 25.1µM
COc1ccc2[nH]c3c(c2c1)CCNC31CCN(C(=O)C2CC=CC2)CC1	KDM5B inh 22.4µM
CC(C)CCNC(=O)Cn1cc(C#N)c2ccccc21	none (no result: IP6K1 inhibitor)
COc1ccc(Cl)cc1-c1ccc2c(c1)C(=O)N1CCN(C(=O)COc3ccccc3)C[C@@H]1C(=O)N2	KDM5B inh inconclusive
CCOC(=O)C1CCN(c2cc(C)nc3nc(Cc4ccc(Cl)cc4)nn23)CC1	none (no result: IP6K1 inhibitor)
Cn1cc(CNc2ccc(-c3nc(CCCc4ccccc4)no3)cn2)cn1	KDM5B inh 32µM
Cc1ccc(Nc2ccnc(N3CCCC(C(=O)N4CCCC4)C3)n2)cc1 (stereo unspecified)	none (no result: KDM5B inh)
Cc1ccc(-c2c(C(=O)NCCCc3ccccc3)nc3sccn23)cc1	none (no result: KDM5B inh)
COC(=O)/C=C(C(=O)OC)/C(=C\C(=O)OC)C(=O)OC	none (no result: IP6K1 inhibitor)
CN(C)c1ccc2nnc(-c3cc(C(=O)NCCc4ccccn4)ccn3)n2n1	KDM5B inh 35µM
CCCc1ccc2oc(C(=O)N(C)Cc3snnc3C)c(C)c2c1	none
Cc1cnc(-c2ccccc2)n1CC1CCCN(Cc2ccc(C#N)cc2)C1 (stereo unspecified)	none (no result: KDM5B inh)
Cc1noc(C)c1-c1cc2c(cc(C)n2CCN(C)C)c(Nc2ccncn2)n1	KDM5B inh 32µM
CNc1ncc(CN(C)C(=O)c2cc(S(N)(=O)=O)ccc2F)cn1	KDM5B inh 22µM
COc1cc(F)ccc1-c1nc(N2CCOCC2)cc2c1CN(c1ccccc1)C2=O	KDM5B inh 10µM
N#Cc1ccccc1CN1CCN(c2nccc(CCC(F)(F)F)n2)CC1	none
Cc1ccc([S+](=O)([O-])NC2CCN(Cc3cccc(-c4cccc(C)c4)c3)CC2)cc1	none (no result: KDM5B inh)
C=CCNC(=O)N[C@H]1CO[C@H]2[C@@H]1OC[C@@H]2Nc1nccc(C(C)(C)C)n1	none
CC(C)(C)CC(C)(C)NC(=O)c1ccc(C#N)cc1	none (no result: IP6K1 inhibitor)
CN1CCOc2c(C(=O)NCc3cnn(C)c3)cc(-c3cccnc3)cc21	none
COC(=O)[C@@H]1Cc2nc[nH]c2CN1Cc1ccc(OC)c2ccccc12	KDM5B inh 32µM
O=C(CCCCCCC(=O)N/N=C/c1ccc(Cl)cc1)N/N=C/c1ccc(Cl)cc1	none (no result: IP6K1 inhibitor)
CCC(=O)NCc1nnc2c(-c3nc(C(C)C)no3)cccn12	KDM5B inh inconclusive
Cc1ccc2cc(CN3C[C@@H](CO)[C@H](c4nc(C)no4)C3)c(=O)[nH]c2c1	KDM5B inh 28.2µM
O=C(Nc1cccc(F)c1)N1Cc2[nH]cnc2C[C@H]1c1nc(-c2ccccc2)no1	KDM5B inh 28.2µM
CN1Cc2c(cc(N3CCOCC3)nc2-c2cnn(C)c2)C1=O	KDM5B inh 39.8µM
O=C(CCc1ncc(-c2ccccc2)o1)Nc1ccc(O)c2ccccc12	none (no result: IP6K1 inhibitor)
O=S(=O)(c1ccccc1)c1cnc2cc3c(cc2c1N1CCN(Cc2ccccc2)CC1)OCCO3	none (no result: IP6K1 inhibitor)
O=C(NC1CCCC1)N1CCCN(c2nc3ncccc3o2)CC1	KDM5B inh 28µM
O=C(Nc1ccsc1)N[C@H]1C[C@H]2C(=O)NC[C@@H](CCC(=O)N3CCN(c4ccccn4)CC3)N2C1	KDM5B inh inconclusive
O=C1Nc2ccc(/C=C/c3ccccc3)cc2C(=O)N2CC[C@H](NS(=O)(=O)c3cccs3)[C@@H]12	KDM5B inh 31.6µM
O=C(Cn1nc2c(cc1=O)CCCCC2)NC1CCCc2c1[nH]c1ccccc21 (stereo unspecified)	KDM5B inh 28µM

Screening results: PubChem, National Center for Advancing Translational Sciences (NCATS)
